Shown are actives, neighbours in structure and some others; about 19% of the full set was active somewhere.
TDP1 cell CPT: qHTS for Inhibitors of human tyrosyl-DNA phosphodiesterase 1 (TDP1): qHTS in cells in presence of CPT; Potency, µM (top dose mostly 46.2 µM), inactives show at the top dose activity change, negative = growth inhibition, actives largely listed as inhibitors; AID 686979, 2013; chicken DT40 Tdp1-/-;hTDP1 cells + 20 nM CPT, ATP luminescence, 48 h; 12% of 420,000 active; also: potency is read from the fitted curve at half-maximal effect; nearly all actives have a fitted effect of over 55% in size
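Chicken DT40 Tdp1-/- cells complemented with human TDP1, 400 cells/well, exposed to compounds plus 20 nM camptothecin for at least 48 h at 37 C; viability read as ATP content by CellTiter-Glo luminescence.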
HT1080NT lethal: qHTS for induction of synthetic lethality in tumor cells producing 2HG: qHTS for the HT-1080-NT fibrosarcoma cell line; Potency, µM (top dose mostly 46.1 µM), for inactives: top-dose activity, negative = less viability, most hits filed as cytotoxic; AID 686970, 2013; 1.6% of 360,000 active; HT-1080-NT fibrosarcoma viability, CellTiter-Glo ATP luminescence, 48 h;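 also: NT is the 2HG producing partner of a matched IDH1 knockdown line; potency is read from the fitted curve at half-maximal effect; 0% = DMSO-treated cells and -100% = media-only wells without cells; nearly all actives have a fitted effect of over 55% in size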
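Viability by CellTiter-Glo luminescence after 48 h compound exposure at 37C of HT-1080-NT cells (750/well, RPMI, 5% FBS). % activity scaled between DMSO wells and medium-only wells, then curve-fitted and categorized by curve class.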
HT1080 IDH1KD tx: qHTS for induction of synthetic lethality in tumor cells producing 2HG: qHTS for the HT-1080-IDH1KD cell line; HT-1080 IDH1 knockdown viability, ATP luminescence, 48 h; Potency, µM (doses to about 46.1 µM), inactives show at the top dose activity, negative = toxicity, usual class: cytotoxic; 2% of 360,000 active; AID 686971, 2013;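 also: potency is read from the fitted curve at half-maximal effect; 0% = DMSO wells and -100% = cell-free medium wells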
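HT-1080-IDH1KD cells (IDH1 knocked down), 750/well in RPMI with 5% FBS, treated with compound 48 h at 37 degrees C. Viability by CellTiter-Glo luminescence, normalised to DMSO and no-cell wells; concentration-response curves classed.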
DT40 TDP1 no CPT: qHTS for Inhibitors of human tyrosyl-DNA phosphodiesterase 1 (TDP1): qHTS in cells in absence of CPT | AID 686978, 2013 | DT40 Tdp1-/- hTDP1 cells, no CPT, ATP luminescence, 48 h | 15% of 420,000 active | Potency, µM (series often up to 46.2 µM), for inactives: at the top dose activity change, negative = growth inhibition, most hits filed as inhibitors; also: potency is read from the fitted curve at half-maximal effect; nearly all actives have a fitted effect of over 55% in size
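Camptothecin absent (DMSO only). Human TDP1-complemented DT40 knockout cells, 400 cells/well, 37 °C for minimum 48 hr; ATP measured via CellTiter-Glo, 30 min dark incubation, luminescence.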
IL1B secr inh: qHTS for Inhibitors of Inflammasome Signaling: IL-1-beta AlphaLISA Primary Screen. THP-1 LPS/ATP IL-1B secretion, AlphaLISA, 16 h; hits give low values. activity change, % at 57.5 µM. 4.7% of 360,000 active; in the data active = activity change below about -50%; inconclusive = mostly about -30% to -49%
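THP-1 cells pretreated 1 hr with compounds (up to 57.5 uM final), then stimulated with LPS (250 ng/mL final) plus ATP (1.25 mM final); secreted IL-1B measured by AlphaLISA after 16 hr, decreased signal indicating inhibition.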
An asterisk follows results filed as active; [ ] = another dose, or the depositor's remark. Unless noted, calls follow the shape of the dose curve; as a rule, active = well fitted curve in the direction sought with a large enough effect; inconclusive = small, poorly fitted or top-dose-only effect, or another doubt; inactive = no such curve, though single readings can be large; an effect the other way counts as inactive or inconclusive. Unless noted, % is scaled to controls: 0 for no effect and ±100 for the full control effect.

`O=C(CN1CCCC1)Nc1nc(-c2ccc(Cl)cc2)cs1` gave TDP1 cell CPT 26µM*, HT1080NT lethal -23%, HT1080 IDH1KD tx -6%, DT40 TDP1 no CPT 16µM* and IL1B secr inh -11.
For COc1ccccc1C(=O)NCCn1cc(SCC(=O)NCC2CCCO2)c2ccccc21 (configuration not stated) the results were TDP1 cell CPT inconclusive, HT1080NT lethal 0%, HT1080 IDH1KD tx -10%, DT40 TDP1 no CPT inconclusive and IL1B secr inh -24.
Screening N#C/C(=C\c1ccc(O)c([N+](=O)[O-])c1)c1nc2ccccc2s1 returned TDP1 cell CPT 26µM*, HT1080NT lethal inconclusive, HT1080 IDH1KD tx inconclusive, DT40 TDP1 no CPT 16µM* and IL1B secr inh 31.
Screening CCC(C)NC(=O)c1ccc2nc(CCc3ccccc3)oc2c1 (configuration not stated) returned TDP1 cell CPT inconclusive and DT40 TDP1 no CPT 23µM*.
Screening CC(=O)c1ccc(N2CCN(C(=O)CCc3nnc4n(C)c(=O)c5sccc5n34)CC2)cc1 returned TDP1 cell CPT -12% and DT40 TDP1 no CPT -22%.
CC(C)Oc1ccc(C(=O)Nc2ccc(NC(=O)c3ccco3)c(Cl)c2)cc1 was read as TDP1 cell CPT inconclusive, HT1080NT lethal 13%, HT1080 IDH1KD tx 11%, DT40 TDP1 no CPT inconclusive and IL1B secr inh inconclusive.
Screening CCN(CC)S(=O)(=O)c1cccc2cccnc12 returned TDP1 cell CPT -12%, HT1080NT lethal -2%, HT1080 IDH1KD tx 1%, DT40 TDP1 no CPT 0% and IL1B secr inh 0.
C=CCN(c1ccccc1OC)S(=O)(=O)c1cccc(C(=O)Nc2nnc(C3CC3)s2)c1 was read as TDP1 cell CPT 21%, HT1080NT lethal 0%, HT1080 IDH1KD tx -16%, DT40 TDP1 no CPT 1% and IL1B secr inh 2.
COc1ccc(N(CC(=O)N2CCN(c3ccccc3F)CC2)S(=O)(=O)c2c(C)noc2C)cc1 was read as TDP1 cell CPT inconclusive, HT1080NT lethal 0%, HT1080 IDH1KD tx 6%, DT40 TDP1 no CPT inconclusive and IL1B secr inh -9.
`Cc1cc(Cl)ccc1NC(=O)CN1CCCC1` gave TDP1 cell CPT 13%, HT1080NT lethal 13%, HT1080 IDH1KD tx 17%, DT40 TDP1 no CPT -1% and IL1B secr inh -4.
CCOC(=O)C1CCCN(c2c(Nc3ccc(C)c(C)c3)c(=O)c2=O)C1 (configuration not stated) was read as TDP1 cell CPT 16µM*, HT1080NT lethal 7%, HT1080 IDH1KD tx 12%, DT40 TDP1 no CPT inconclusive and IL1B secr inh 42.
Cc1nc(-c2ccccc2)sc1C(=O)NS(=O)(=O)c1ccc(CN2CCN(c3ccccc3)CC2)cc1 was read as TDP1 cell CPT 3%, HT1080NT lethal 3%, HT1080 IDH1KD tx 1%, DT40 TDP1 no CPT 0% and IL1B secr inh 2.
Screening COC(=O)Cn1c(N)[n+](Cc2ccccc2)c2ccccc21 returned TDP1 cell CPT 7%, HT1080NT lethal 1%, HT1080 IDH1KD tx 2%, DT40 TDP1 no CPT 0% and IL1B secr inh 0.
`O=C(Nc1ccc2nc(SCC(=O)N3CCCc4ccccc43)sc2c1)c1cccc(Cl)c1` gave TDP1 cell CPT 13µM* and DT40 TDP1 no CPT 6.5µM*.
`Cc1nc(N2CCOCC2)nc(N2CCCCC2C)c1[N+](=O)[O-]` (configuration not stated) gave TDP1 cell CPT inconclusive, HT1080NT lethal 0%, HT1080 IDH1KD tx -9%, DT40 TDP1 no CPT inconclusive and IL1B secr inh 28.
CC(CCc1ccccc1)NC(=O)/C=C/c1ccc(Cl)cc1 (configuration not stated) was read as TDP1 cell CPT 6%, HT1080NT lethal 4%, HT1080 IDH1KD tx -2%, DT40 TDP1 no CPT -20% and IL1B secr inh -79*.
Screening O=C(Oc1cccc(Cl)c1)N1CCOCC1 returned TDP1 cell CPT 6%, HT1080NT lethal -3%, HT1080 IDH1KD tx -19%, DT40 TDP1 no CPT -4% and IL1B secr inh -18.
Screening CCOc1cc(/C=N/NC(=O)c2ccc(O)cc2)ccc1Oc1nc(Cl)ncc1F returned TDP1 cell CPT 21µM*, HT1080NT lethal -2%, HT1080 IDH1KD tx -1%, DT40 TDP1 no CPT inconclusive and IL1B secr inh 0.
Screening Cc1noc(C)c1COC(=O)c1cc(F)c(F)cc1Cl returned TDP1 cell CPT -3%, HT1080NT lethal 3%, HT1080 IDH1KD tx 8%, DT40 TDP1 no CPT -3% and IL1B secr inh -2.
`CCC(C)NC(=O)CCc1c(C)nc2c(c(C)nn2-c2ccccc2)c1C` (configuration not stated) gave TDP1 cell CPT 10µM*, HT1080NT lethal -7%, HT1080 IDH1KD tx -2%, DT40 TDP1 no CPT 23µM* and IL1B secr inh -3.
C[Si](C)(C)O[Si](C)(C)C was read as TDP1 cell CPT -2% and DT40 TDP1 no CPT 4%.
`Fc1ccc(-n2ncc3c(Nc4ccc(Oc5ccc(Cl)cc5)cc4)ncnc32)cc1` gave TDP1 cell CPT inconclusive and DT40 TDP1 no CPT 18µM*.
For Cc1ccc(-c2nnc(CCC(=O)N(C)Cc3nccs3)o2)s1 the results were TDP1 cell CPT 4%, HT1080NT lethal 11%, HT1080 IDH1KD tx 0%, DT40 TDP1 no CPT 21µM* and IL1B secr inh -8.
`COc1ccc(S(=O)(=O)N2CCOCC2)cc1NC(=O)c1ccc(S(=O)(=O)N2CCCCC2)cc1` gave TDP1 cell CPT 12µM*, HT1080NT lethal 2%, HT1080 IDH1KD tx 3%, DT40 TDP1 no CPT inconclusive and IL1B secr inh -15.
For COC(=O)c1c(SC)nc2ccccc2c1OCc1ccc(C)cc1C the results were TDP1 cell CPT inconclusive and DT40 TDP1 no CPT 26µM*.
c1ccc(Cn2c(CN3CCCC3)nc3ccccc32)cc1 was read as TDP1 cell CPT inconclusive, HT1080NT lethal -5%, HT1080 IDH1KD tx -7%, DT40 TDP1 no CPT 16µM* and IL1B secr inh -20.
Screening O=C(NCCCN1CCOCC1)c1onc(CSc2ccccn2)c1C(=O)NCCCN1CCOCC1 returned TDP1 cell CPT 2%, HT1080NT lethal -10%, HT1080 IDH1KD tx -11%, DT40 TDP1 no CPT 0% and IL1B secr inh -2.
For COc1ccc(CCN(C)C(=O)c2cc(-c3ccc(C)cc3)nc3ccccc23)cc1OC the results were TDP1 cell CPT inconclusive, HT1080NT lethal -5%, HT1080 IDH1KD tx -11%, DT40 TDP1 no CPT inconclusive and IL1B secr inh -12.

Screening results deposited in PubChem BioAssay by National Center for Advancing Translational Sciences (NCATS).
